As a reminder, the inhibition is the relative decrease from the control value, in per cent.

Values joined by “and” are separate entries in the source; they are usually repeats but may differ in a detail not shown here. Identical values can stand only once. Out of some 220,000 compounds screened, about 2,000 (0.91%) were called active. Not shown: some 2% with an inconclusive outcome. Rule as the data show it: inconclusive = inhibition above about 80% without an active follow-up result; inactive = below that; test concentration not stated here. These entries were drawn from the full list. Results with a measured potency or affinity are listed apart.

This assay can be described thus: M. tuberculosis H37Rv growth inhibitors, H37Rv strain (AID 1626).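 Also: bacteria incubated seven days before Alamar blue readout; 0% = bacteria only wells and 100% = bacteria with antibiotic wells.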 Particulars: active compounds read high, concentration not given here.
For `C=CCn1c(CNC(=O)c2ccccc2C)nnc1SCC(=O)NC1CCCC1`, the inhibition is -7.41% (inactive).

Turning to `CN1CCN(C2=Cc3ccccc3Sc3cc(F)ccc32)CC1`, the inhibition is 2.61% (inactive).

In the case of `CN1CCN(CCCN2c3ccccc3Sc3ccc(Cl)cc32)CC1`, the inhibition is -5.97% (inactive) and 68.2% (inactive) and 79.9% (inactive).

For the molecule `CN1CCN(C2=Cc3ccccc3Sc3cc(F)c(F)cc32)CC1`, the inhibition was 11.1% (inactive).

Turning to `CN1CCN(c2ccc(F)cc2N)CC1`, the inhibition is 0.4% (inactive).

With `CCc1ccc(CCC(=O)Nc2nnc(CC)s2)o1`, the inhibition was 7.07% (inactive).

As to `COc1ccc(CNc2nc3nc(C)c(Cl)c(C)n3n2)cc1`, the inhibition is -2.45% (inactive).

As to `O=S(=O)(c1ccc2c(c1)OCCCO2)N1CCNCC1`, the inhibition was -0.23% (inactive).

Regarding `O=C(c1ccc2c(c1)OCCO2)N1CCCC(CNS(=O)(=O)c2cccs2)C1` (configuration not stated), the inhibition is 4.35% (inactive).

Take `Cc1[nH]c2ccccc2c1SCCNC(=O)c1ccc(Br)o1`: the inhibition is -0.07% (inactive).

In the case of `CCC(=O)Nc1cccc(NC(=O)c2ccc(C)c([N+](=O)[O-])c2)c1`, the inhibition is 15.4% (inactive).

In the case of `CC(=O)OCCNC(=O)c1cc2ccccc2oc1=O`, the inhibition was -6.56% (inactive).

Take `CN(C)CCNC(=O)c1cc2ccccc2oc1=O`: the inhibition was 2.99% (inactive).

For `CCC1(CC)C(=O)N(C)C(=O)NC1=Nc1ccc(OC)cc1`, the inhibition was -7.12% (inactive).

As to `O=S(=O)(Nc1nccs1)c1ccc(F)cc1`, the inhibition is -3.51% (inactive).

On to `NS(=O)(=O)c1ccc(N=C2C(=O)Nc3ccccc32)cc1`, for which the inhibition is -2.66% (inactive).

On to `O=[N+]([O-])c1ccccc1S(=O)(=O)NCc1ccco1`, for which the inhibition is 9.2% (inactive).

For `Cc1ccc2cc(CN(CC3CCCO3)C(=S)NCc3ccco3)c(=O)[nH]c2c1` (configuration not stated), the inhibition was 1.74% (inactive).

For `CC1=CC(=O)N(c2cccc(C(F)(F)F)c2)C1c1ccc(Cl)cc1` (configuration not stated), the inhibition was 5.08% (inactive).

Turning to `Cc1nc([N+](=O)[O-])c(Br)n1CC(=O)c1ccc(F)cc1`, the inhibition is 52.5% (inactive).

Consider `Cc1nc([N+](=O)[O-])c(Br)n1CC(=O)c1ccccc1`, for which the inhibition was 37% (inactive).

`Cc1nc([N+](=O)[O-])c(Br)n1CC(=O)c1ccc(Br)cc1`: the inhibition is 18.9% (inactive).

Turning to `Cc1nc([N+](=O)[O-])c(Br)n1Cc1ccccc1`, the inhibition is 28.8% (inactive).

For the molecule `CCN(c1ccccc1)S(=O)(=O)c1ccc(Cl)c(NC(=O)CSc2nncs2)c1`, the inhibition was 6.07% (inactive).

For the molecule `CCCCCCCCc1nc(SCC(C)=O)n[nH]1`, the inhibition was 8.52% (inactive).

For `O=C(CS(=O)(=O)c1cccc(Cl)c1)Nc1ccccc1Cl`, the inhibition is -9.41% (inactive).

As for `CC(C)(C)c1cnnn1-c1ccc(/C=N/Nc2ccc([N+](=O)[O-])cc2)cc1`, the inhibition is -0.06% (inactive).

Turning to `O=C(NCCN1CCN(c2ccccc2)CC1)c1cccn2c(=O)c3cc(Cl)ccc3nc12`, the inhibition was 8.3% (inactive).

For `O=[N+]([O-])c1ccc(O)c(N=Cc2sc3ccccc3c2O)c1`, the inhibition is 5.55% (inactive).

As for `Cc1ccc(O)c(N=Cc2sc3ccccc3c2Cl)c1`, the inhibition was 11.1% (inactive).

Consider `CCCc1ccc(NS(=O)(=O)c2c(C)oc(C)c2C(=O)OC)cc1`, for which the inhibition was 3.72% (inactive).

Consider `CN1CCN(C(=S)c2cn(Cc3cccc(F)c3)c3ccccc23)CC1`, for which the inhibition was 2.92% (inactive).

Take `COc1ccc(C)cc1S(=O)(=O)N1CCN(c2cccc(C(F)(F)F)c2)CC1`: the inhibition is -1.59% (inactive).

Regarding `CCC1C(c2ccccc2)N(C)C(c2ccccc2)CC1(O)c1ccccc1` (configuration not stated), the inhibition is 51.8% (inactive).

For the molecule `CC1/C(=N/O)CC(c2ccccc2)N(C)C1c1ccccc1` (configuration not stated), the inhibition is -3.61% (inactive).

Turning to `O=C(Nc1ccc(O)cc1C(=O)O)c1cccc(Br)c1`, the inhibition was 0.45% (inactive).

Take `COc1cnc(-c2ccccn2)nc1Oc1ccc(Cl)cc1`: the inhibition is 71.9% (inactive).

On to `Fc1ccc(Oc2ncccn2)c(F)c1`, for which the inhibition was 0.19% (inactive).

Consider `Nc1cccnc1Oc1ccc(F)cc1F`, for which the inhibition was -4.1% (inactive).

Turning to `COc1cnc(-c2ccccn2)nc1Oc1ccccc1Cl`, the inhibition is -2.44% (inactive).

As for `C#CCOCCOCCOCCNc1nc(N2CCN(C(=O)[C@H](CCC(=O)O)n3cc(C(N)[C@H](C)CC)nn3)CC2)nc(N2CCN(C(=O)[C@H](Cc3ccc(O)cc3)n3cc(C(N)[C@H](C)CC)nn3)CC2)n1` (some centres not stated), the inhibition is 0.56% (inactive).

For the molecule `Cc1ccc(NC2=C/C(=N/S(=O)(=O)c3cccs3)c3ccccc3C2=O)cc1C`, the inhibition is 0.28% (inactive).

Turning to `O=C1C(Nc2ccccc2)=C/C(=N/S(=O)(=O)c2cccs2)c2ccccc21`, the inhibition is 76.6% (inactive).

In the case of `Cc1cccc(NC2=C/C(=N/S(=O)(=O)c3cccs3)c3ccccc3C2=O)c1`, the inhibition was 1.87% (inactive).

On to `Cc1ccccc1NC1=C/C(=N\S(=O)(=O)c2cccs2)c2ccccc2C1=O`, for which the inhibition was 61.1% (inactive).

Regarding `CC(=O)Nc1ccc(S(=O)(=O)NC(C)C(=O)NCCc2ccc(F)cc2)cc1` (configuration not stated), the inhibition was 1.81% (inactive).

For the molecule `O=C(COCC(=O)NCc1ccccc1)NCc1ccccc1`, the inhibition was -4.59% (inactive).

Consider `CCN(CC)S(=O)(=O)c1cc(F)ccc1OC`, for which the inhibition was -2.44% (inactive).

With `CC(C)n1nnc2c(=O)oc3ccccc3c21`, the inhibition is 11.1% (inactive).

For the molecule `CCn1nnc2c(=O)oc3ccccc3c21`, the inhibition was 13.4% (inactive).

Consider `COc1cc2c(cc1OC)C(c1cc([N+](=O)[O-])ccc1O)NCC2` (configuration not stated), for which the inhibition is -9.49% (inactive).

Consider `CC(=O)c1cccc(NC(=O)N2CCc3ccccc3C2)c1`, for which the inhibition is -10.8% (inactive).

Turning to `COCCOC(=O)C1=C(N)OC2=C(C(=O)CC(C)(C)C2)C1c1ccncc1` (configuration not stated), the inhibition was -0.69% (inactive).

As for `O=C1NN(c2ccc(Cl)c(Cl)c2)C(=O)/C1=C/c1cccc(OC(=O)c2cccs2)c1`, the inhibition was 34.2% (inactive).

Turning to `Cc1ccc(N2C(=O)NC(=O)/C(=C/c3ccc(OC(=O)c4cccs4)cc3)C2=O)cc1`, the inhibition was 4.29% (inactive).

With `COc1c(Cl)cc(Cl)cc1C(=O)Nc1ccccc1N1CCN(C(C)=O)CC1`, the inhibition is 1.59% (inactive).

Consider `CCOC(=O)c1[nH]cnc1C(=O)Nc1ccccc1OC`, for which the inhibition was -3.28% (inactive).

As for `O=C(Cn1nnc(-c2ccc(Cl)cc2)n1)NCC1CCCCC1`, the inhibition is 3.64% (inactive).

As for `CCC1CCCCN1CC(=O)Nc1cc(OC)c(OC)cc1C#N` (configuration not stated), the inhibition is -5.44% (inactive).

In the case of `O=C(CC1SCCNC1=O)Nc1cccc([N+](=O)[O-])c1` (configuration not stated), the inhibition was -1.32% (inactive).

On to `Oc1ccc(Cl)cc1C=Nc1ccc(Br)cc1`, for which the inhibition is -2.18% (inactive).

Take `Oc1ccc(Br)cc1C=Nc1ccc(Cl)cc1`: the inhibition is 3.2% (inactive).

As for `COCC(C)NC(=O)c1oc2c(c1C)C1(CCC2)SCCS1` (configuration not stated), the inhibition was 5.96% (inactive).

On to `Cc1cc(N2CCCC2)nc(N2C3CCC2CC(O)(c2ccc(F)cc2)C3)n1` (configuration not stated), for which the inhibition was 0.78% (inactive).

As to `Cc1cc(N2CCN(c3ccc(F)cc3)CC2)nc(-c2ccccc2)n1`, the inhibition was 4.82% (inactive).

For the molecule `COc1ccc(C2(O)CC3CCC(C2)N3c2nc(C)cc(C)c2C#N)cc1` (configuration not stated), the inhibition is -5.82% (inactive).

As for `COc1ccc(NC(=O)C2CCN(c3cc(C)nc(-c4ccccc4)n3)CC2)cc1`, the inhibition is 11.4% (inactive).

In the case of `O=C(Cc1c(O)c2ccccc2[nH]c1=O)NCc1ccc(F)cc1`, the inhibition is -5.49% (inactive).

`CCn1ccnc1CNC(=O)CC1C(=O)NCCN1CC(c1ccccc1)c1ccccc1` (configuration not stated): the inhibition is 4.83% (inactive).

Consider `CCN(Cc1ccccc1)C(=O)COC(=O)Cn1cnc2ccccc21`, for which the inhibition was 3.35% (inactive).

Turning to `Clc1ccc(OCCn2ccnc2)c(Br)c1`, the inhibition is 1.12% (inactive).

Consider `Clc1ccc(OCCn2ccnc2)c(Cl)c1`, for which the inhibition is -5.05% (inactive).

For `OC(Cn1ccnc1)c1ccc(Cl)cc1Cl` (configuration not stated), the inhibition is -10.3% (inactive).

As for `S=C(NCCCn1ccnc1)Nc1ccc(Cl)cc1Cl`, the inhibition is 5.11% (inactive).

`OCC[C@H]1C[C@H](O)[C@@H](O)[C@@]2(CCCCO2)O1`: the inhibition was -8.14% (inactive).

Consider `S=C(NCc1ccccc1Cl)Nc1ccccc1Cl`, for which the inhibition was 9.29% (inactive).

Regarding `COc1ccccc1-n1cc(C(=O)c2cc(Cl)ccc2O)cc(C#N)c1=O`, the inhibition was 7.62% (inactive).

With `CC(=O)OC(C(=O)NC1CCCCC1)c1ccc(C)cc1` (configuration not stated), the inhibition was -5.04% (inactive).

For `CCCC(C)C(=O)OCC(=O)Nc1ccc(Br)cc1` (configuration not stated), the inhibition is 10.2% (inactive).

On to `COC(=O)c1ccc(NC(=O)CSCc2ccc(C)cc2)cc1`, for which the inhibition is 70.8% (inactive).

For `Cc1ccc(NC(=O)CSCc2ccc(F)cc2)cc1`, the inhibition is 76.7% (inactive).

For the molecule `COc1ccc(-n2c(-c3ccc(Cl)cc3)c[n+]3c2CCCCC3)cc1`, the inhibition was -11.5% (inactive).

`O=C(C1CCC(CNc2c(N3CCOCC3)c(=O)c2=O)CC1)N1CCN(c2ccccc2)CC1` (configuration not stated): the inhibition was -8.11% (inactive).

For the molecule `COc1ccc(CN2CCc3ccccc3C2)c(OC)c1`, the inhibition was -5.76% (inactive).

On to `Cc1ccc(S(=O)(=O)N2CCN=C2c2ccccc2)cc1C`, for which the inhibition was 0.57% (inactive).

`NC(=O)c1ccc(C(F)(F)F)n(Cc2cccc(Cl)c2)c1=O`: the inhibition was 17.3% (inactive).

Regarding `O=c1c([N+](=O)[O-])cccn1Cc1cccc(Cl)c1`, the inhibition was -8.12% (inactive).

In the case of `COC(=O)c1ccc(Cn2cc(C(F)(F)F)ccc2=O)cc1`, the inhibition was 2.66% (inactive).

Regarding `COC(=O)c1cc(Br)c(=O)n(Cc2ccc(C(=O)O)cc2)c1`, the inhibition is -9.26% (inactive).

Take `CC(C)NC(=O)COC(=O)c1ccc(Oc2ccccc2)cc1`: the inhibition is -7% (inactive).

Consider `c1ccc(-c2ccc(OCCCNC3CCCC3)cc2)cc1`, for which the inhibition is 11.4% (inactive).

For the molecule `O=C1c2oc3ccccc3c(=O)c2C(c2cccc(Br)c2)N1Cc1ccco1` (configuration not stated), the inhibition was 1.43% (inactive).

As for `Cc1ccc2oc3c(c(=O)c2c1)C(c1cccc(Br)c1)N(Cc1ccco1)C3=O` (configuration not stated), the inhibition is 1.98% (inactive).

With `CN1CCN(C(=S)c2cn(CCOc3ccccc3)c3ccccc23)CC1`, the inhibition is 13% (inactive).

Consider `Cc1cc(N/C=C(\C#N)S(=O)(=O)c2ccccc2Cl)nc(C)n1`, for which the inhibition is -9.07% (inactive).

As for `CC1=CC(C)(C)N2C(=O)C(=Nc3ccc(O)cc3)c3cccc1c32`, the inhibition is 3% (inactive).

Regarding `COc1cc2c3c(c1)C(C)=CC(C)(C)N3C(=O)C2=O`, the inhibition is -3.11% (inactive).

Values taken from PubChem BioAssay AID1626 (SRMLSC, 2009).
